VP16 counter = VP16 counterscreen qHTS for inhibitors of ROR gamma transcriptional activity; hit rate 3.5% among 310,000; Drosophila S2 Gal4-VP16 UAS-luciferase, luminescence, 20 h; Potency, µM (highest dose often 53.6 µM), inactives show top-dose activity, negative = inhibition, most hits filed as inhibitors;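 also: Gal4-VP16 expression switched on by copper sulfate through the metallothionein promoter; nearly all actives have a fitted effect of over 50% in size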
PLK1 PBD block = qHTS for Inhibitors of PLK1-PDB (polo-like kinase 1 - polo-box domain): Primary Screen; Potency, µM, inactives show max response, negative = inhibition, actives largely listed as inhibitors; Plk1 PBD binding of FITC phosphopeptide, fluorescence polarization; Serine/threonine-protein kinase PLK1 (Homo sapiens), P53350; hit rate 2.8% among 360,000; also: series mostly up to about 57 µM; nearly all actives have a fitted effect of over 65% in size
ALDH1A1 block = qHTS Assay for Inhibitors of Aldehyde Dehydrogenase 1 (ALDH1A1); Aldehyde dehydrogenase 1A1 (Homo sapiens), P00352; Purified ALDH1A1, NADH fluorescence, propionaldehyde substrate; Potency, µM (top dose mostly 75.3 µM), without a hit: at the top dose activity, negative = inhibition, most hits filed as inhibitors; hit rate 7.3% among 220,000; AID 1030, 2008; active = well fitted inhibition curve with a large enough effect, not every such curve was filed as active; inconclusive = small, poorly fitted or top-dose-only effect, or another doubt; inactive = no such curve, though single readings can be large or run the other way;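 also: plate controls were no enzyme wells and a reference inhibitor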
Target sequence (P00352 whole entry, looked up): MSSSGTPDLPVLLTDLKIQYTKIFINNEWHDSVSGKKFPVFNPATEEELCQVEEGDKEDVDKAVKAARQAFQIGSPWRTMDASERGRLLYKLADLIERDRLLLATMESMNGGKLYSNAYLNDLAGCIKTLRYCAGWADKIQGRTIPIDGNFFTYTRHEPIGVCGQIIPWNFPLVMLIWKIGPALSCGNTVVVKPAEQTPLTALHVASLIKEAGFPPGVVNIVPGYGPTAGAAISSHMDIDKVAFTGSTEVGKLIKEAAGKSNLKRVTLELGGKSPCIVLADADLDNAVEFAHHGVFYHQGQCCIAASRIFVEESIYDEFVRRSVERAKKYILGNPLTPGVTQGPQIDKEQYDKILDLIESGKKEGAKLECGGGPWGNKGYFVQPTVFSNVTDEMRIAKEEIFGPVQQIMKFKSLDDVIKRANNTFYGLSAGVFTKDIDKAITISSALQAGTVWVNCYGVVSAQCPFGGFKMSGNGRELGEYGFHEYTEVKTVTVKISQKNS
RORgamma inh = qHTS for inhibitors of ROR gamma transcriptional activity. Drosophila S2 Gal4-RORgamma UAS-luciferase reporter, 20 h. Potency, µM (top dose mostly 53.6 µM), inactives show at the top dose activity change, negative = inhibition, most hits filed as inhibitors. hit rate 5.4% among 310,000. AID 2551, 2010; also: nearly all actives have a fitted effect of over 60% in size
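Drosophila Schneider cells stably carrying a metallothionein-driven Gal4 DBD–ROR gamma fusion and a UAS-Photinus luciferase reporter were exposed to compound for 1 hr, then induced with copper sulfate (700 uM final) for 20 hr at ambient temperature before luminescence reading.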
Sfp PPTase inh = qHTS Assay for Inhibitors of Bacillus subtilis Sfp phosphopantetheinyl transferase (PPTase); 4'-phosphopantetheinyl transferase ffp (Bacillus subtilis), Q9F4F7; Biochemical Sfp PPTase activity, qHTS; hit rate 3.5% among 310,000; AID 1490, 2009; Potency, µM, for inactives: largest response in the series, negative = inhibition, actives largely listed as inhibitors;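 also: the enzyme is Sfp with the accession as filed and its product quenches rhodamine fluorescence; 0% = enzyme reaction without inhibitor and -100% = no enzyme wells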
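Reaction rates are the 30-min fluorescence difference (ex 525, em 598 nm) in wells containing 15 nM Sfp, 5 uM rhodamine-CoA and 12.5 uM BHQ-2-YbbR at pH 7.6 with 10 mM MgCl2.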
* hit, by the source's call; ? = inconclusive; · = not tested or not shown; ! = a repeat was not active; [ ] = dose if it differs, or a comment. Compounds with a hit are over-represented: about 12% of the library has one in this group of screens. Unless noted, calls follow the shape of the dose curve; as a rule, active = well fitted curve in the direction sought with a large enough effect; inconclusive = small, poorly fitted or top-dose-only effect, or another doubt; inactive = no such curve, though single readings can be large; an effect the other way counts as inactive or inconclusive. Unless noted, % is scaled to controls: 0 for no effect and ±100 for the full control effect; potency is read from the fitted curve at half-maximal effect.

SMILES	VP16 counter	PLK1 PBD block	ALDH1A1 block	RORgamma inh	Sfp PPTase inh
Cc1ccccc1NC(=S)NC(=O)C1CCCCC1	?	-6%	·	4µM*	-7%
COc1ccc(OC)c(-c2nn(-c3ccccc3)cc2C(=O)NC2(C)CCS(=O)(=O)C2)c1 (stereo not given)	·	-7%	·	·	·
Cc1ccc(S(=O)(=O)OC[C@@H]2CN3[C@H](c4ccc(Br)cc4)[C@H](C)CC[C@H]3C(=O)O2)cc1	-13%[10 µM]	·	?	-4%[10 µM]	1%
COc1ccc(CCN2C(=O)CC(NCc3ccc4c(c3)OCO4)C2=O)cc1OC (stereo not given)	2%	0%	25µM*	1%	11%
Cc1cccc2cc(/C=N/NC(=O)c3ccncc3)c(Cl)nc12	0%	0%	·	-4%	26%
O=C(c1ccc(N2CCOCC2)cc1)N1CCCC(Nc2ccccc2)C1 (stereo not given)	5%	9.5µM*	·	1%	14%
NC(=S)N/N=C/c1ncc(C(F)(F)F)cc1Cl	0.5µM*	-4%	·	0.63µM*	25µM*
O=[N+]([O-])c1ccc(C2=Nn3c(nnc3-c3ccc(Cl)cc3)SC2)o1	·	·	-9%[13.5 µM]	·	·
Cc1ccc(C)c(C2=NNC(=NCc3ccccc3)SC2)c1	?	-24%	18µM*	7.9µM*	-108%
O=C1CCN(CCc2ccccc2)CCN1C(CSc1ccc(Br)cc1)c1ccccc1 (stereo not given)	24%	·	·	4%	14%
OC(c1cccc(Cl)c1)c1ncc(-c2cccc(C(F)(F)F)c2)[nH]1 (stereo not given)	·	0%	·	·	·
O=C(CSc1ccc(-c2ccccn2)nn1)N1CCCC1	-7%[10 µM]	13µM*	-2%	41%	45µM*
CCc1nc2ccc(C(=O)Nc3cc(-c4ccccc4)ccc3OC)cn2c1N(C=O)CCC(C)C	·	0%	·	·	·
N#C/C(=C(\O)c1cc(Cl)sc1Cl)c1nc2ccccc2[nH]1	?	-21%	·	2.5µM*	11%
Cn1cc(C2=C(c3cn(CCCSC(=N)N)c4ccccc34)C(=O)NC2=O)c2ccccc21	?	·	-5%	?	50µM*
COc1cc(-c2nc(CN3CCCN(C(=O)c4ccco4)CC3)c(C)o2)ccc1F	-6%	30µM*	?	-8%	12%
CN(Cc1ccccc1)S(=O)(=O)c1ccc(NC(=S)NC(=O)C2CCCCC2)cc1	7.9µM*	-20%	-3%	8.9µM*	14%
N#Cc1nc(COc2ccccc2)oc1N1CCN(Cc2ccccc2)CC1	-9%	30µM*	?	19%	12%
Oc1ccc(-c2csc(Nc3ccccn3)n2)c(O)c1	?	-9%	·	11µM*	?
C=CCN1C(=O)S/C(=C\c2ccc3c(c2)n(C)c(=O)n3C)C1=O	22%	-17%	0.28µM*	23%	1%
CN1CCCC2(CCN(S(=O)(=O)c3ccccc3)CC2)C1	-6%	·	7%	-7%	16%
CCOc1ccc(Oc2nc(Nc3ccc(C)cc3)nc(N(C)C)n2)nn1	?	21µM*	-3%	1%	-10%
COCCn1c(=O)c(-c2cccs2)nc2cnc(Oc3ccc(OC)cc3)nc21	-1%	·	?	14%	-11%
Cc1cc(-c2csc(N)n2)c(C)n1-c1ccc(Cl)c(Cl)c1	-8%	0%	-15%	-9%	-1%
Oc1[nH]c2c(Cl)cc(Cl)cc2c1N=NC(=S)NCC1CCCO1 (stereo not given)	1.1µM*	2%	0.45µM*	1.3µM*	17%
SMILES	VP16 counter	PLK1 PBD block	ALDH1A1 block	RORgamma inh	Sfp PPTase inh
COC(=O)c1c(-c2ccc(C)cc2)csc1NC(=S)NC(=O)c1cc(OC)cc(OC)c1	8.9µM*	0%	20µM*	2.8µM*	?
C(=C\c1ccccc1)/C=N/N1CCN(Cc2ccccc2)CC1	?	-9%	-12%	32%	-28%
Cc1ccc(/C=C/C(=O)N2CCc3ccccc3C2)cc1	?	-13%	0%	18µM*	0%
CCOC(=O)c1ccccc1N/C=C/C(=O)c1ccccc1	·	-6%	·	·	·
N#CCCSCc1ccc2oc(C(=O)O)cc2c1	-2%	-10%	?	-4%	7%
CCOn1c(-n2nc(C)cc2C)nc2ccccc2c1=O	6%	-12%	7%	-35%	11%
O=C1NC2(CCCCCC2)Oc2ccccc21	-12%	?	5%	33%	11%
CCOCCCNC(=S)NCCCNc1nc2c(C)cc(C)cc2cc1C#N	0%	24µM*	?	-33%	?
O=C(CSc1nnc(-c2ccccc2F)n1CCc1ccccc1)Nc1ccc2[nH]c(=O)[nH]c2c1	-1%	-10%	?	29%	-6%
CCOc1ccccc1NC(=S)NC(=O)C1CC1	0.71µM*	-1%	·	?	8%
O=[N+]([O-])c1ccc(O)c(/C=N/Nc2nc3ccccc3[nH]2)c1	5.6µM*	-5%	?	6.3µM*	12%
COc1ccc(C(=O)Nc2ccc(NC(=O)c3cccs3)cc2)cc1Cl	-2%	3.8µM*	2%	-7%	-9%
Cn1c(=NC(=O)CCl)sc2ccccc21	?	?	0.71µM*	?	5%
C=CCn1c(C(C)C)nc2ccccc21	-5%[10 µM]	-8%	-10%	11µM*	-4%
COC(=O)[C@@]1(Cc2ccc(OC)cc2)[C@H]2c3cc(C(=O)N(C)C)n(Cc4cc(F)c(F)c(F)c4)c3C[C@H]2CN1C(=O)c1ccccc1	6%	·	-1%	11%	14%
COC(=O)c1cn(-c2nc3ccccc3s2)nn1	·	-16%	·	·	·
O=C(O)CCSc1ccccn1	-4%	13µM*	?	-9%	50µM*
CCOC(=O)/C=C/C(=O)Nc1ccc(S(=O)(=O)N2CCc3ccccc32)cc1	?	-16%	·	?	11%
Cc1ccc(-c2nc3cc(C)c(Br)c(C)n3c2CC(C)(C)C)cc1	·	-3%	·	·	·
COc1cc(NC(=O)c2ccc(C)cc2C)ccc1NC(=O)c1cc2ccccc2o1	?	-14%	·	1.6µM*	11%
O=c1cnc2cnc(N3CCNCC3)nc2n1Cc1cccs1	-7%	·	?	-7%	-2%
NC(=S)N/N=C1/CCSc2ccc3ccccc3c21	3.2µM*	?	?	0.63µM*	6%
CCOC(=O)N/N=C1/C[C@@H](O)[C@@H](O)[C@@H]2[C@@H]3C(=O)N(Cc4ccc5c(c4)OCO5)C(=O)[C@H]3CC[C@H]12	1%[10 µM]	·	18%[13.5 µM]	-8%[10 µM]	-3%

Screening results as filed in PubChem.
